{
  "source": "PubChem BioAssay (NCATS)",
  "key": {"[1]": {"molecular_target": "Aldehyde dehydrogenase, mitochondrial (Homo sapiens) (UniProt P05091)", "experiment": "qHTS for Inhibitors of the Aldehyde Dehydrogenase Family (ALDH2) Primary screen (AID 2061308); also: nearly all actives have a fitted effect of over 55% in size", "settings": "ALDH2 enzyme inhibition qHTS, 1536-well; series mostly up to 56 µM"}, "[2]": {"molecular_target": "Retinaldehyde dehydrogenase 3 (Homo sapiens) (UniProt P47895)", "experiment": "qHTS for Inhibitors of the Aldehyde Dehydrogenase Family (ALDH1A3) Primary screen (AID 2061315)", "settings": "ALDH inhibition qHTS; series mostly up to 56 µM"}},
  "note": "Results filed as inconclusive are left out. A call without a number means that no potency is given here. Calls of active or inactive are those of the source. Calls follow the shape of the dose curve; as a rule, active = well fitted curve in the direction sought with a large enough effect; inconclusive = small, poorly fitted or top-dose-only effect, or another doubt; inactive = no such curve, though single readings can be large; an effect the other way counts as inactive or inconclusive.",
  "data": [
    {"compound": "Cc1ccc(S(=O)(=O)N2CCN(S(=O)(=O)c3ccc4c(c3)OCCO4)CC2)cc1", "values": [
      {"measurement": "Potency", "setting": "[1]", "value": "inactive"},
      {"measurement": "Potency", "setting": "[2]", "value": "inactive"}
    ]},
    {"compound": "COc1ccc(N2C(=O)c3ccccc3S2(=O)=O)cc1", "values": [
      {"measurement": "Potency", "setting": "[1]", "value": "inactive"},
      {"measurement": "Potency", "setting": "[2]", "value": "inactive"}
    ]},
    {"compound": "COc1ccc2c(=O)n3nc(Nc4cccc(N5CCN(C)CC5)c4)sc3nc2c1", "values": [
      {"measurement": "Potency", "setting": "[1]", "value": "inactive"},
      {"measurement": "Potency", "setting": "[2]", "value": "inactive"}
    ]},
    {"compound": "O=C(NCc1cccnc1)C1CCN(S(=O)(=O)c2cccs2)CC1", "values": [
      {"measurement": "Potency", "setting": "[1]", "value": "inactive"},
      {"measurement": "Potency", "setting": "[2]", "value": "inactive"}
    ]},
    {"compound": "O=C1c2ccc(Nc3ccc(F)cc3F)cc2CCc2ccc(OCC(O)CO)cc21", "note": "(configuration not stated)", "values": [
      {"measurement": "Potency", "setting": "[1]", "value": "inactive"},
      {"measurement": "Potency", "setting": "[2]", "value": "inactive"}
    ]},
    {"compound": "O=C1CCc2cc(S(=O)(=O)Nc3ccc(F)cc3)ccc2N1", "values": [
      {"measurement": "Potency", "setting": "[1]", "value": "inactive"},
      {"measurement": "Potency", "setting": "[2]", "value": "inactive"}
    ]},
    {"compound": "CC(=O)c1ccc(N2CCN(S(=O)(=O)c3ccc4c(c3)CCCC(=O)N4)CC2)cc1", "values": [
      {"measurement": "Potency", "setting": "[1]", "value": "inactive"},
      {"measurement": "Potency", "setting": "[2]", "value": "inactive"}
    ]},
    {"compound": "Cc1ccc(NS(=O)(=O)c2ccc(N3CCCC3=O)cc2)cc1C", "values": [
      {"measurement": "Potency", "setting": "[1]", "value": "inactive"},
      {"measurement": "Potency", "setting": "[2]", "value": "inactive"}
    ]},
    {"compound": "O=C(NC1CCCc2c1cnn2-c1ccc(F)cc1F)C1CCCCN1", "note": "(configuration not stated)", "values": [
      {"measurement": "Potency", "setting": "[1]", "value": "inactive"},
      {"measurement": "Potency", "setting": "[2]", "value": "inactive"}
    ]},
    {"compound": "CC(=O)Nc1ccc(S(=O)(=O)Nc2ccc(C)c(C)c2)cc1", "values": [
      {"measurement": "Potency", "setting": "[1]", "value": "inactive"},
      {"measurement": "Potency", "setting": "[2]", "value": "inactive"}
    ]},
    {"compound": "COc1ccc(C2Nc3ccccc3C(=O)N2Cc2ccco2)cc1", "note": "(configuration not stated)", "values": [
      {"measurement": "Potency", "setting": "[1]", "value": "inactive"},
      {"measurement": "Potency", "setting": "[2]", "value": "inactive"}
    ]},
    {"compound": "Cc1scc2c1C(=O)NS2(=O)=O", "values": [
      {"measurement": "Potency", "setting": "[1]", "value": "inactive"},
      {"measurement": "Potency", "setting": "[2]", "value": "inactive"}
    ]},
    {"compound": "Cc1cc(NS(=O)(=O)c2ccc(NC(=O)Cc3cccc4ccccc34)cc2)no1", "values": [
      {"measurement": "Potency", "setting": "[1]", "value": "inactive"},
      {"measurement": "Potency", "setting": "[2]", "value": "inactive"}
    ]},
    {"compound": "CO/N=C(/C(=O)N[C@@H]1C(=O)N2C(C(=O)O)=C(Cn3nnc(C)n3)CS[C@H]12)c1csc(N)n1", "values": [
      {"measurement": "Potency", "setting": "[1]", "value": "inactive"},
      {"measurement": "Potency", "setting": "[2]", "value": "inactive"}
    ]},
    {"compound": "O=C1c2ccccc2C(=O)N1c1ccc(Cl)cc1", "values": [
      {"measurement": "Potency", "setting": "[1]", "value": "inactive"},
      {"measurement": "Potency", "setting": "[2]", "value": "inactive"}
    ]},
    {"compound": "O=C(Nc1ccc(C(=O)Nc2nccs2)cc1)c1ccc2ccccc2c1", "values": [
      {"measurement": "Potency", "setting": "[1]", "value": "inactive"},
      {"measurement": "Potency", "setting": "[2]", "value": "inactive"}
    ]},
    {"compound": "O=C1c2ccccc2C(=O)N1c1cccc(Cl)c1", "values": [
      {"measurement": "Potency", "setting": "[1]", "value": "inactive"},
      {"measurement": "Potency", "setting": "[2]", "value": "inactive"}
    ]},
    {"compound": "Fc1ccc(-c2ccc(Nc3nc(-c4ccncc4)nc4ccccc34)cc2F)c(F)c1", "values": [
      {"measurement": "Potency", "setting": "[1]", "value": "inactive"},
      {"measurement": "Potency", "setting": "[2]", "value": "inactive"}
    ]},
    {"compound": "N#Cc1ccc(NC(=O)Nc2nnc(-c3ccncc3)s2)cc1", "values": [
      {"measurement": "Potency", "setting": "[1]", "value": "inactive"},
      {"measurement": "Potency", "setting": "[2]", "value": "inactive"}
    ]},
    {"compound": "O=C(c1c(F)cccc1F)N1CCN(S(=O)(=O)c2ccc3c(c2)OCCO3)CC1", "values": [
      {"measurement": "Potency", "setting": "[1]", "value": "inactive"},
      {"measurement": "Potency", "setting": "[2]", "value": "inactive"}
    ]},
    {"compound": "COc1cccc(OC)c1C1=Nn2c(nnc2-c2ccccc2O)SC1", "values": [
      {"measurement": "Potency", "setting": "[1]", "value": "inactive"},
      {"measurement": "Potency", "setting": "[2]", "value": "inactive"}
    ]},
    {"compound": "COc1ccc(C(=O)Nc2nc(-c3ccccc3)cs2)cc1NS(=O)(=O)c1ccc(C)cc1", "values": [
      {"measurement": "Potency", "setting": "[1]", "value": "inactive"},
      {"measurement": "Potency", "setting": "[2]", "value": "inactive"}
    ]},
    {"compound": "CC(=O)c1c(C)[nH]c(C(=O)Nc2ccc(OCCCN(C)C)c(S(=O)(=O)Nc3ccc(Br)cc3)c2)c1C", "values": [
      {"measurement": "Potency", "setting": "[1]", "value": "inactive"},
      {"measurement": "Potency", "setting": "[2]", "value": "inactive"}
    ]},
    {"compound": "COc1ccc(OC)c(C2=Nn3c(nnc3-c3ccccc3O)SC2)c1", "values": [
      {"measurement": "Potency", "setting": "[1]", "value": "inactive"},
      {"measurement": "Potency", "setting": "[2]", "value": "inactive"}
    ]},
    {"compound": "CN(CC(=O)Nc1ccc(N2CCOCC2)cc1)Cc1ccccc1O", "values": [
      {"measurement": "Potency", "setting": "[1]", "value": "inactive"},
      {"measurement": "Potency", "setting": "[2]", "value": "inactive"}
    ]},
    {"compound": "C=C1C(=O)OC2/C=C(\\C)CC/C=C(\\C(=O)O)CC/C=C(\\C)CCC12", "note": "(configuration not stated)", "values": [
      {"measurement": "Potency", "setting": "[1]", "value": "inactive"},
      {"measurement": "Potency", "setting": "[2]", "value": "inactive"}
    ]},
    {"compound": "COc1cccc(C(=O)NCCc2nc3ccccc3n2CCOc2ccc(C)cc2)c1", "values": [
      {"measurement": "Potency", "setting": "[1]", "value": "inactive"},
      {"measurement": "Potency", "setting": "[2]", "value": "inactive"}
    ]},
    {"compound": "S=C(NCCCc1cnc[nH]1)NCCCN(Cc1ccc(Cl)c(Cl)c1)c1ccc(Br)cn1", "values": [
      {"measurement": "Potency", "setting": "[1]", "value": "inactive"},
      {"measurement": "Potency", "setting": "[2]", "value": "inactive"}
    ]},
    {"compound": "Cc1nc(-c2ccccc2C(C)C)nc(NCc2ccc(-c3cccnc3)cc2)c1C", "values": [
      {"measurement": "Potency", "setting": "[1]", "value": "inactive"},
      {"measurement": "Potency", "setting": "[2]", "value": "inactive"}
    ]},
    {"compound": "FC(F)(F)c1cccc(N2CCN(C(=S)Nc3ccccn3)CC2)c1", "values": [
      {"measurement": "Potency", "setting": "[1]", "value": "inactive"},
      {"measurement": "Potency", "setting": "[2]", "value": "inactive"}
    ]},
    {"compound": "CC1=C(CC(=O)O)c2cc(F)ccc2C1=Cc1ccc(S(C)(=O)=O)cc1", "values": [
      {"measurement": "Potency", "setting": "[1]", "value": "inactive"},
      {"measurement": "Potency", "setting": "[2]", "value": "inactive"}
    ]},
    {"compound": "C=C(C)C(=O)O[C@H]1C[C@@](C)(O)C(=O)CC(O)/C(C)=C\\[C@H]2OC(=O)C(=C)[C@H]12", "note": "(some centres not stated)", "values": [
      {"measurement": "Potency", "setting": "[1]", "value": "inactive"},
      {"measurement": "Potency", "setting": "[2]", "value": "inactive"}
    ]},
    {"compound": "O=S(=O)(Nc1cccc2cccnc12)c1ccc(Br)cc1", "values": [
      {"measurement": "Potency", "setting": "[1]", "value": "inactive"},
      {"measurement": "Potency", "setting": "[2]", "value": "inactive"}
    ]},
    {"compound": "CCOc1ccccc1OCCNC(C)Cc1ccc(OC)c(S(N)(=O)=O)c1", "note": "(configuration not stated)", "values": [
      {"measurement": "Potency", "setting": "[1]", "value": "inactive"},
      {"measurement": "Potency", "setting": "[2]", "value": "inactive"}
    ]},
    {"compound": "O=C(Nc1cc(C(F)(F)F)cc(C(F)(F)F)c1)Nc1nnc(-c2ccncc2)s1", "values": [
      {"measurement": "Potency", "setting": "[1]", "value": "inactive"},
      {"measurement": "Potency", "setting": "[2]", "value": "inactive"}
    ]},
    {"compound": "Cc1ccc(NS(=O)(=O)c2cc3c(cc2N[C@H](C)CO)NC(=O)CC3)cc1C", "values": [
      {"measurement": "Potency", "setting": "[1]", "value": "inactive"},
      {"measurement": "Potency", "setting": "[2]", "value": "inactive"}
    ]},
    {"compound": "CCCn1c(-c2ccc(F)cc2)nc2c(N(C)CCN(C)C)nc(C)nc21", "values": [
      {"measurement": "Potency", "setting": "[1]", "value": "inactive"},
      {"measurement": "Potency", "setting": "[2]", "value": "inactive"}
    ]},
    {"compound": "O=C(Nc1ccc(Cl)c(Cl)c1)Nc1nnc(-c2ccncc2)s1", "values": [
      {"measurement": "Potency", "setting": "[1]", "value": "inactive"},
      {"measurement": "Potency", "setting": "[2]", "value": "inactive"}
    ]},
    {"compound": "COc1ccc(Nc2nc(C#N)nc(NC3CCCC3)n2)cc1", "values": [
      {"measurement": "Potency", "setting": "[1]", "value": "inactive"},
      {"measurement": "Potency", "setting": "[2]", "value": "inactive"}
    ]},
    {"compound": "O=C1c2ccccc2C(=O)N1c1ccc(O)cc1", "values": [
      {"measurement": "Potency", "setting": "[1]", "value": "inactive"},
      {"measurement": "Potency", "setting": "[2]", "value": "inactive"}
    ]},
    {"compound": "Cc1cnc(-c2ccccc2OC(C)C)nc1NCc1ccc(-n2ccnn2)cc1", "values": [
      {"measurement": "Potency", "setting": "[1]", "value": "inactive"},
      {"measurement": "Potency", "setting": "[2]", "value": "inactive"}
    ]}
  ]
}
